# Bioassay records deposited in PubChem BioAssay by several laboratories.
# Only some compounds are listed: those with a hit (about 1.1% of all), similar ones and a draw of the others.
# SRC3 inh: SRC3 coactivator transcriptional activity inhibitors, primary screen, cell-based, luminescence. Nuclear receptor coactivator 3 (Homo sapiens), Q9Y6Q9. inhibition, % at 3.6 µM. 0.17% of 360,000 active. HEK293 GAL4-SRC3 luciferase reporter;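 active means inhibition above a per-campaign cutoff, the mean of all compounds plus 3 SD, cut at about 60% in these data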;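 further: 0% = DMSO-treated cells and 100% = gossypol-treated cells at 36 µM; higher means less SRC3-driven luciferase light from the GAL4 reporter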
# SRC1 inh: SRC1 coactivator transcriptional activity inhibitors, primary screen, cell-based, luminescence; Nuclear receptor coactivator 1 (Homo sapiens), Q15788; HEK293 GAL4-SRC1 luciferase reporter; inhibition, % at 3.6 µM; 0.12% of 360,000 active;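 active means inhibition above the campaign mean plus 3 SD, with each screening campaign given its own cutoff, cut at about 60% in these data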;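 further: 0% = DMSO treated cells and 100% = gossypol at 36 µM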
# LRH-1 inv ag: LRH-1 (NR5A2) inverse agonists, primary screen, cell-based, luminescence, HEK293T, StAR-luciferase reporter. LRH-1 transfected, 24 h. 0.13% of 360,000 active. Nuclear receptor subfamily 5 group A member 2 (Homo sapiens), O00482. inhibition, % at 3.6 µM;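 active means inhibition above the mean inhibition of all tested compounds plus 3 SD, cut at about 73% in these data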;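 further: 0% = DMSO wells and 100% = reporter-only cells lacking LRH-1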
# Target sequence (O00482 whole entry, looked up): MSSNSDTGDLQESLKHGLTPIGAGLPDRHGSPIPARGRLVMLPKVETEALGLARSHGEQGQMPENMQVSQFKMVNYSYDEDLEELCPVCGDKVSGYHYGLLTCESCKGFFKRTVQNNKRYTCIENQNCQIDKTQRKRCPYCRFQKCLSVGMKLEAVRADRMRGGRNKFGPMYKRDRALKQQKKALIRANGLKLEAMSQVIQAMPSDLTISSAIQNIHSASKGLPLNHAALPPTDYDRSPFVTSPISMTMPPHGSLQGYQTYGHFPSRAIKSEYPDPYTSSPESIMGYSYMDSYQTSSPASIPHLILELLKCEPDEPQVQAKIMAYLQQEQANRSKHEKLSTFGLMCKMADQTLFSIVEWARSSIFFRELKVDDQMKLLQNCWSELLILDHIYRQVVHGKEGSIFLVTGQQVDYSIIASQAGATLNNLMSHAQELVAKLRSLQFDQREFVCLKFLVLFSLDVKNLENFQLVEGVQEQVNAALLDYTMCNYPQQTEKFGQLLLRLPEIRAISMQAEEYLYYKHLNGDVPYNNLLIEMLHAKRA
# SRC2 inh: inhibition of GAL4-SRC2 driven luciferase reporter, primary screen, SRC2 inhibitor project, cell-based, luminescence; Nuclear receptor coactivator 2 (Homo sapiens), Q15596; HEK293 GAL4-SRC2 luciferase reporter; AID 651957, 2012; 0.17% of 370,000 active; inhibition, % at 9 µM;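 active means inhibition above the mean inhibition of all tested compounds plus 3 SD, set per campaign, cut at about 52% in these data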;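 further: 0% = DMSO treated cells and 100% = cells given Gossypol at 36 µM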
# Gli-Sufu antag: Gli-Sufu pathway antagonists, primary screen, luciferase luminescence, Sufu-KO-LIGHT cells, uHTS. inhibition, % at 5 µM. 0.74% of 340,000 active. Sufu-KO-LIGHT fibroblasts, Gli luciferase reporter luminescence;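 active means inhibition above about 55%, limit read from the data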;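 further: 0% = DMSO-treated cells and 100% = wells with medium but no cells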
# Shn3 3UTR inh: reduction of Shn3 3'UTR firefly luciferase signal, primary screen, Schnurri-3 inhibitor project, cell-based, Clone20 osteoblasts, set 2; Clone20 osteoblast Shn3 3'UTR firefly luciferase, 24 h; inhibition, % at 12.5 µM; 0.52% of 360,000 active; AID 588674, 2011;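 active means mean inhibition of at least 75% with every replicate also reaching 75%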;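 further: 0% = median of neutral control wells and 100% = pilot-screen positive control compound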
# The depositor's hits bear a star; . = not tested or not shown.
SMILES,SRC3 inh,SRC1 inh,LRH-1 inv ag,SRC2 inh,Gli-Sufu antag,Shn3 3UTR inh
CCOc1ccc(-n2c(SCC(=O)Nc3ccc(S(=O)(=O)Nc4cc(C)nc(C)n4)cc3)nnc2-c2ccc(OC)cc2)cc1,.,.,.,1.2,.,.
COC(=O)[C@H](CC(C)C)N(Cc1cn(Cc2ccc(C)cc2)nn1)S(=O)(=O)c1ccccc1Br,.,.,.,4.3,.,.
N#Cc1c(C#N)c(SSc2c(C#N)c(C#N)c(N)n2-c2ccccc2)n(-c2ccccc2)c1N,-21.4,1.5,-6.8,16.1,5.1,88.6*
O=C(Cc1cccc2ccccc12)Nc1nc2ccccc2[nH]1,16.2,-23.2,-5.5,16.0,8.6,-5.4
CCN1CCS/C1=C/C=C/C1=[N+](CC)CCS1,28.1,52.4,67.4,.,81.6*,75.1
CCCCNS(=O)(=O)/C=C/c1cc2c(cc1CNC(=O)OC(C)(C)C)OCO2,.,.,.,0.9,.,.
CCCN(CCC)C1=CC(=[N+]2CCCC2)CC(C)(C)C1,55.0,61.1*,72.1,39.5,82.4*,71.7
O=C1c2ccccc2-c2onc3ccc(Oc4ccccc4)c1c23,-5.8,-5.4,13.8,1.0,-7.4,90.5*
O=C(N[C@@H]1C[C@@H]2O[C@@H](CO)CC[C@@H]2O[C@@H]1CCc1ccc(-c2ccccc2)cc1)c1cnccn1,.,.,.,18.5,.,.
CC(C)c1ccc(Oc2cccc3c2S(=O)(=O)N(C2CCCC2)CC(COCc2ccccc2)O3)cc1 (stereo unspecified),15.7,11.4,19.3,-11.2,2.8,86.5*
Cc1nc2c(-c3ccccc3)cnn2c(N)c1-c1ccccc1,66.8*,71.8*,60.5,52.8*,55.8*,16.4
CC(C)n1nnnc1C1(C)CCCCC(=O)N1Cc1cccc(C(F)(F)F)c1 (stereo unspecified),.,.,.,6.6,.,.
C[C@H](NC(=O)OCc1ccccc1)P(=O)(O)O,.,.,.,1.1,.,.
C=CCN(Cc1ccccc1)C(C#CC(=C)C)Cc1ccccc1 (stereo unspecified),.,.,.,18.0,.,.
Oc1ccc2ccccc2c1/C=N/Nc1nnc(-c2ncc[nH]2)c2ccccc12,4.9,1.9,2.3,-15.0,63.2*,91.7*
OC(c1cc(-c2ccc(C(F)(F)F)cc2)nc(C(F)(F)F)c1)C1CCCCN1 (stereo unspecified),12.5,-58.2,19.7,4.1,-26.4,96.5*
COc1ccc(NC(=O)Cn2nnc(-c3ccccc3NS(=O)(=O)c3ccccc3)n2)cc1,14.4,5.8,12.2,.,40.8,86.6*
COC(=O)c1cc2c(n1S(=O)(=O)c1ccc(C)cc1)C(=O)C(=O)c1[nH]cc(C(=O)OCc3ccccc3)c1-2,87.6*,87.2*,-1.6,.,86.6*,91.9*
Cc1ccc(-n2c(SCC(=O)Nc3ccc(S(=O)(=O)Nc4cc(C)nc(C)n4)cc3)nnc2-c2ccc(C(C)(C)C)cc2)cc1,.,.,.,11.9,.,.
O=C(CSc1cccc[n+]1[O-])N1CCCCCC1,8.8,1.5,-2.3,-7.3,7.1,-12.8
O=C(c1ccc([N+](=O)[O-])cc1)N(Cc1ccc(Cl)cc1Cl)N1C(=O)CCCC1=O,-1.6,-8.4,-22.6,-2.1,22.6,-8.4
COCCCN(Cc1cc(OC)c(OC)c(OC)c1)C(=S)Nc1cccc(Cl)c1,17.8,-21.2,16.8,6.9,.,81.8*
CC(=O)N1c2ccc(S(=O)(=O)N3CCC(C(=O)Nc4cccc(F)c4)CC3)cc2CC1C (stereo unspecified),-29.8,-11.6,-8.9,7.9,39.3,86.4*
Cc1ccc(CN2CCCCC(NC(=O)C(C)(C)C)C2=O)cc1 (stereo unspecified),.,.,.,9.2,.,.
O=C(OCn1ncc(Br)c(Br)c1=O)c1ccccc1Cl,-51.3,-129.2,-2.9,.,12.4,96.7*
SMILES,SRC3 inh,SRC1 inh,LRH-1 inv ag,SRC2 inh,Gli-Sufu antag,Shn3 3UTR inh
Cc1ccc(NC(=O)Cn2nnc(-c3ccncc3)n2)cc1C,.,.,.,3.4,.,.
C=C1C(=O)[C@@]23[C@H](O)C[C@@H]4C(C)(C)CC[C@H](O)[C@]4(C)[C@@H]2C[C@H](O)[C@@H]1[C@H]3O,-4.3,12.0,26.9,50.0,27.5,96.7*
O=C(/C=C/c1cccc([N+](=O)[O-])c1)c1ccc([N+](=O)[O-])o1,21.1,-3.1,-13.4,-49.4,-7.9,97.4*
O=C(COC(=O)c1ccc[nH]c1=O)Nc1ccc(N2CCCCC2)cc1,50.1,50.8,47.9,87.4*,53.6,78.6
CCOc1ccc(CCNC(=O)c2cc3ccsc3n2C)cc1OC,.,.,.,-7.5,.,.
Cc1ccc(S(=O)(=O)N2CCC(c3nc4ccccc4o3)CC2)s1,.,.,.,-5.7,.,.
COCCn1c(C)cc(C2=NNC(=Nc3ccccc3F)SC2)c1C,85.0*,83.8*,87.1*,84.1*,33.9,67.4
c1ccc(-c2nnc(-c3ccccn3)nc2NC2CCCCC2)cc1,78.2*,50.5,67.5,13.8,91.0*,80.2
CCN1/C(=C\c2ccc3cc(C)ccc3[n+]2CC)Sc2cc(C)c(C)cc21,35.9,20.4,64.1,-28.4,87.9*,88.9*
COC(=O)c1ccc(S(=O)(=O)N2CCC(NC(=O)COc3ccc(F)cc3)CC2)cc1,.,.,.,-4.6,.,.
Cc1nnc(NC(=O)c2nc(S(=O)(=O)Cc3ccccc3C)ncc2Cl)s1,-18.7,-55.4,20.8,39.0,10.8,96.4*
O=S(=O)(Nc1cc(Sc2cccc3cccnc23)c(O)c2ccccc12)c1ccccc1,.,.,.,94.9*,.,.
Cc1nn(-c2ccccc2)c2sc(C(=O)NC3CCCC3)cc12,.,.,.,-8.4,.,.
CCCCCn1c(N2CCN(c3cccc(Cl)c3)CC2)nc2c1c(=O)[nH]c(=O)n2C,-3.0,11.2,19.1,0.2,-10.4,83.0
C[C@@H]1COc2cc(Br)ccc2S(=O)(=O)N1Cc1cn(CCC2OCCCO2)nn1,.,.,.,18.1,.,.
C=CC[C@@H]1NN2C(=O)[C@@H](C)[C@@H]3c4ccccc4C=NN3[C@@H]2c2ccccc21,.,.,.,-7.8,.,.
Oc1c(C(c2ccccc2Cl)N2CCCC2)ccc2cccnc12 (stereo unspecified),27.9,18.6,18.5,6.2,73.8*,86.6*
C=CCN1C(=O)[C@@H](CC(=O)NCC23CC4CC(CC(C4)C2)C3)[C@]2(C(=O)OCC)CCCCC/C=C/12,.,.,.,-9.6,.,.
Fc1ccccc1CNc1ncnc2sccc12,27.3,22.5,32.7,27.1,11.8,80.8
COc1cc(Cl)cc(/C=N\NC(=O)c2ccc3c(c2)OCO3)c1O,44.5,36.2,21.7,15.2,.,88.0*
